Assay results: PubChem BioAssay AID651702 (NMMLSC, 2012)
Out of some 360,000 compounds screened, about 2,400 (0.67%) were called active. The sample as a whole holds a higher share of actives than the screen did. A number with no mark means an inactive call.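 The calls were made as follows: active = inhibition above about 55% (limit read from the data); inconclusive = no clear call, values can overlap the other calls; inactive = the rest.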

assay: LAMP-1 surface exposure blockers, TALL-104 cells – cell-based, flow cytometry, MLPCN library, primary screen (AID 651702); settings: TALL-104 LAMP-1 surface exposure, at 10 µM, active compounds read high, cells stimulated with thapsigargin and PMA

Compound	inhibition
CC1CCCC(C)N1C(=O)CSc1nnnn1C1CCCC1 (stereo not given)	-4%
CCN1C(=O)[C@H]2[C@@H](c3ccc(SC4CCCCC4)c(OC)c3)N[C@@](Cc3ccccc3)(C(=O)OC)[C@H]2C1=O	-2.9%
COc1ccc(Br)cc1CN(C)CC(=O)Nc1cc([N+](=O)[O-])ccc1OC	0.6%
OC(CNCC1CCCO1)Cn1c2ccc(Br)cc2c2cc(Br)ccc21 (stereo not given)	41.3%
COc1ccccc1Nc1nnc(SC(C)C(=O)NC2CC2)s1 (stereo not given)	1.8%
COc1ccc(C2CC(c3cccs3)=NN2C(=O)CSc2nnc(N)s2)cc1OC (stereo not given)	-3.2%
Cc1c(C)c2ccc(OCC(=O)N3CCN(c4cccc(Cl)c4)CC3)cc2oc1=O	-2.4%
COc1ccc(NC(=O)C(C)SCc2ccccc2)cc1 (stereo not given)	-0.5%
CC(=O)C[C@@H]1OC[C@H](C)N1S(=O)(=O)c1ccc(C)cc1	-6.7%
Cc1ccc(-n2nc(N)c3c(=O)oc(N(C)C)nc32)cc1	-0.9%
CCOC(=O)CSc1nc2c(c(=O)n(Cc3ccccc3Cl)c(=O)n2C)n1C	-0.4%
COc1cccc(NC(=O)C2C(c3ccccc3)C2(Cl)Cl)c1 (stereo not given)	83.9% (active)
Cc1cc(F)ccc1NC(=O)C(C)n1c2ccccc2c2nc(=O)cc(C)n21 (stereo not given)	0.1%
COc1ccc2cc(-c3[nH]ncc3CNCCn3nc(C)cc3C)ccc2c1	18.3%
NS(=O)(=O)c1ccc(-c2ccc(/C=C3\SC(=O)NC3=O)o2)cc1	-14.3%
O=C(CN1C(=O)NC2(CCc3ccccc32)C1=O)NC1CCCCC1 (stereo not given)	-1.5%
COc1cccc(CN(C)CC(O)COC(c2ccccc2)c2ccccc2C)c1 (stereo not given)	60.5% (active)
COc1ccc(NC(=O)/C(Cl)=C(/Cl)S(=O)Cc2ccc(C)cc2)cn1 (stereo not given)	103% (active)
COC(=O)CCc1sc(Nc2ccc(Br)cc2)nc1-c1ccc(OC)cc1	7.1%
COc1ccc([C@H]2CC(=O)C=C(c3ccc(OC(F)(F)F)cc3)C2)cc1OC	-1.8%
CSCC(NS(=O)(=O)c1ccc(C)cc1)C(=O)O (stereo not given)	1.8%
Cc1cccc(CNC(=O)c2sc(=O)n(Cc3ccccc3C)c2C)c1	-3.5%
O=C(COC(=O)c1ccccc1SCC(=O)N1CCCC1)Nc1ccccc1OC(F)F	-7.8%

Compound	inhibition
CC(=O)C[C@H](O)CC(=O)[C@@H]1OC(=O)[C@@H](C)C/C=C\Cc2ccccc21	-0.2%
CCOC(=O)C1(CCOc2ccccc2)CCN(Cc2ccc(C#CCCO)cc2)CC1	55.8% (active)
COc1cccc(CNc2nc(NCc3cccs3)nc3ccsc23)c1	21%
COc1cc(NC(=O)COC(=O)c2cc(S(=O)(=O)N3CCOCC3)ccc2F)cc(OC)c1	-1.4%
Cc1c(C(C)(C)O)[nH]c2ccc(C#N)cc12	2.3%
O=c1[nH]c(=S)[nH]c(O)c1/C=C1\C=Nc2ccccc21	-1.2%
CCCN(CC1CC1)C(=S)NC(=O)c1ccccc1Br	-2.1%
Cc1cccc(-n2c(Cc3cc(=O)[nH]c(=O)[nH]3)nnc2SCC(=O)Nc2cccc(C(F)(F)F)c2)c1	-9.1%
CC(Nc1nc(C(F)(F)F)nc2ccccc12)c1cccs1 (stereo not given)	-9.6%
CC(=O)Nc1ccc(-c2csc(NC(=O)Nc3ccccc3)n2)cc1	104% (active)
O=C(COc1ccc(Cl)cc1)N1CCN(c2cccc(C(F)(F)F)c2)CC1	58.7% (active)
CC1CN(C2CCN(C(=O)COc3ccccc3)CC2)CC(C)O1 (stereo not given)	-2.5%
CC1=NOC(=O)/C1=C\c1ccccc1	-7.3%
O=C(NCc1ccccc1)C(c1ccccc1)N(C(=O)c1csnn1)c1ccc(F)cc1 (stereo not given)	56.4% (active)
COc1ccc(-c2[nH]ncc2CN(C)Cc2c(C)n[nH]c2C)c(OC)c1	-1.2%
COc1ccc(N=Nc2c(-c3ccc(OC)cc3)[nH]oc2=O)cc1	-8.4%
Cc1coc2c(O)cc3c(c12)OC1(N2CCCCC2)C(=O)NCCCC31 (stereo not given)	68.1% (active)
Cc1ccc2nc(COc3ccc(N(C)S(=O)(=O)c4ccccc4)cc3)cc(=O)n2c1	2%
COC(=O)COc1ccc(C2NC(=O)NC(C)=C2C(=O)NCc2ccccc2)cc1OC (stereo not given)	-3.7%
CS(=O)(=O)N(CC(O)Cn1c2ccccc2c2ccccc21)c1cccc2ccccc12 (stereo not given)	86.5% (active)
Cc1cc(=O)cc(C)[nH]1	-3.9%
Brc1cc(Br)c(Oc2cc(Br)c(Br)cc2Br)cc1Br	0.4%
COc1ccc(C2=NS(=O)(=O)N(C)C(C(=O)N(C)Cc3ccccc3)=C2)cc1	-1.2%

Compound	inhibition
O=S(=O)(c1cccc2nonc12)N1CCN(c2cccc(Cl)c2)CC1	-11.1%
COc1ccc(NC(=O)Cn2ncn3c(cc4ccccc43)c2=O)c(OC)c1OC	-1.7%
COc1ccc(CCNC(=O)COC(=O)c2cc(=O)c3ccccc3o2)cc1	-2.7%
CCCNC(=O)C[C@@H]1CC[C@@H]2[C@H](COC[C@H](O)CN2C(=O)c2cc(Cl)cc(Cl)c2)O1	-2.9%
CCOc1ccccc1Nc1nnc(SCC(=O)NCC2CCCO2)s1 (stereo not given)	-20.1%
O=S(=O)(c1ccccc1)N(Cc1cccc(F)c1)c1ccccc1	65.4% (active)
CC(C)CCN1NC2(CCC(C)CC2)NC1=S (stereo not given)	-6.9%
Cc1cc2oc(=O)cc(CN(C)Cc3ccc(OC(F)F)cc3)c2cc1Cl	76.8% (active)
COc1ccc(-c2oc3ncn(Cc4ccco4)c(=N)c3c2-c2ccc(OC)cc2)cc1	24.9%
Cc1ccccc1NC(=S)N(CCCN1CCOCC1)Cc1cccs1	5.8%
CC(C)(C)c1cc2cccnc2n1Cc1ccccc1	0%
COC(=O)c1ccccc1NC(=O)CSc1nc2c(c(=O)[nH]1)CCC2	8.6%
COc1ccc(-c2cc(=O)oc3cc(OC(C)C(=O)NCC4CCC(C(=O)O)CC4)ccc23)cc1 (stereo not given)	19.5%
O=C(NCc1cccc(C(F)(F)F)c1)c1ccc2sc(COCCO)nc2c1	2.2%
O=C(O)c1cc(S(=O)(=O)N(Cc2ccccc2)c2ccccc2)ccc1Cl	-1%
CCNC(=O)C1(C)CCCN(C(=O)c2c(C)noc2C)C1 (stereo not given)	-7.3%
COc1ccc(CN(C)C(=O)c2cc(-c3ccc(C)cc3C)nc3ccccc23)c(OC)c1OC	19.4%
O=C(Cn1ncc2c3ccccc3n(Cc3ccccc3)c2c1=O)NCCCN1CCOCC1	0.7%
O=C(NC(=O)c1ccccc1N1CCCCC1)Nc1ccc(Br)cc1	84.6% (active)
CCO/C=C1\C(=O)N(c2ccc(OCC)cc2)C(=O)c2ccccc21	-2.4%
Cc1c(CN2CCC(CO)(CCOc3ccccc3)CC2)[nH]c2ccc(Cl)cc12	64.1% (active)
COc1ccccc1CNc1nc(Nc2ccccc2Cl)c2sccc2n1	2%
COc1cc(OC)c(C(=O)OC(C)C(=O)Nc2cc(C(F)(F)F)ccc2Cl)cc1OC (stereo not given)	0.8%

Compound	inhibition
Cc1c(/C=N\NC(=O)c2cc3ccccc3o2)c2ccccc2n1C	65.6% (active)
OCCC1CN(Cc2cccn2-c2nccs2)CCN1CCc1ccccc1 (stereo not given)	1.1%
C#CCOc1ccc(/C=C2/C(=O)ON=C2C)cc1OCC	-12.5%
Cn1sc(=O)c2cc(S(=O)(=O)NC3CC3)ccc21	100% (active)
CC(=O)c1c(C)[nH]c(C(=O)COC(=O)c2cccc(S(=O)(=O)N(C)c3ccccc3)c2)c1C	75.4% (active)
Nc1cc(N)nc(SCc2ccc(Cl)cc2)n1	0.3%
COc1ccc(CCNC(=O)CN(c2ccccc2)S(C)(=O)=O)cc1	10.8%
CCOC(=O)C1(CCOc2ccccc2)CCN(Cc2cc(OC)c(O)cc2Cl)CC1	84.5% (active)
C=CCn1c(SCc2csc(C)n2)nc2scc(-c3ccc(C)o3)c2c1=O	62.3% (active)
COC(=O)[C@@H](Cc1ccccc1)NC(=O)NCCc1ccccc1	2.5%
COc1ccc2[nH]c(=O)c(C3c4cc(OC)c(OC)cc4CCN3C(=O)c3ccco3)cc2c1 (stereo not given)	-2.2%
COc1cccc(OC)c1C(=O)N1CCN(Cc2ccccc2F)CC1	0.4%
O=C(Nc1ccccc1)c1ccccc1Br	-1.5%
CCCc1nc(SCC(=O)N2CCCC2)c2c(=O)n(C)c(=O)n(C)c2n1	45.2%
COc1ccc(/C=C/c2nnc(NC(=O)C(C)C)s2)cc1	2%
CCCS(=O)(=O)N1CCC(CCOc2ccccc2)(C(=O)OCC)CC1	-2.2%
COCc1c(C(=O)N/N=C/C2CC=CCC2)nnn1-c1nonc1N (stereo not given)	1.4%
O=S(=O)(NC1CC1)c1ccc(F)c(F)c1	-10.9%
CCOc1cnc(-c2c(-c3ccccc3Cl)noc2C)o1	1.2%
CC1CCN(C(=S)c2cccc([N+](=O)[O-])c2)CC1	0.5%
Cc1nnc(SCC(=O)N2c3ccccc3C(C)(c3ccc(Cl)cc3)CC2(C)C)s1 (stereo not given)	-0.3%
